From the supplement of paper PMC6992640

system: UCD52 (cells of a triple-negative basal-like breast cancer xenograft); assay: cell viability of combination (% of vehicle); higher = less cytotoxic; conditions: 1 µM; 72 h; partner dose: 10 nM
Procedure: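 PDX cells were treated for 72 h with each drug at 1 µM plus carfilzomib (10 nM; 100 nM for WHIM2). Luciferase viability is expressed as percent of vehicle.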

SMILES	cell viability of combination
CCCCCCCCCCCC[N+](C)(C)CCOc1ccccc1.[Br-] [Domiphen Bromide] + CC(C)C[C@H](NC(=O)[C@H](CCc1ccccc1)NC(=O)CN1CCOCC1)C(=O)N[C@@H](Cc1ccccc1)C(=O)N[C@@H](CC(C)C)C(=O)[C@@]1(C)CO1 [Carfilzomib]	57.1
CCCCCCCCCCCCCCCC[N+](C)(C)C.[Br-] [Cetrimonium Bromide (CTAB)] + CC(C)C[C@H](NC(=O)[C@H](CCc1ccccc1)NC(=O)CN1CCOCC1)C(=O)N[C@@H](Cc1ccccc1)C(=O)N[C@@H](CC(C)C)C(=O)[C@@]1(C)CO1 [Carfilzomib]	53.1
CCCCCCCCCCCCCCCC[n+]1ccccc1.[Cl-] [Cetylpyridinium Chloride] + CC(C)C[C@H](NC(=O)[C@H](CCc1ccccc1)NC(=O)CN1CCOCC1)C(=O)N[C@@H](Cc1ccccc1)C(=O)N[C@@H](CC(C)C)C(=O)[C@@]1(C)CO1 [Carfilzomib]	48.1
Cc1cc(C(C#N)c2ccc(Cl)cc2)c(Cl)cc1NC(=O)c1cc(I)cc(I)c1O (stereo not given) [Closantel] + CC(C)C[C@H](NC(=O)[C@H](CCc1ccccc1)NC(=O)CN1CCOCC1)C(=O)N[C@@H](Cc1ccccc1)C(=O)N[C@@H](CC(C)C)C(=O)[C@@]1(C)CO1 [Carfilzomib]	65.7
Cc1cc(C(C#N)c2ccc(Cl)cc2)c(Cl)cc1NC(=O)c1cc(I)cc(I)c1[O-].[Na+] (stereo not given) [Closantel Sodium] + CC(C)C[C@H](NC(=O)[C@H](CCc1ccccc1)NC(=O)CN1CCOCC1)C(=O)N[C@@H](Cc1ccccc1)C(=O)N[C@@H](CC(C)C)C(=O)[C@@]1(C)CO1 [Carfilzomib]	65.9
